# Bioassay records: PubChem BioAssay, National Center for Advancing Translational Sciences (NCATS)
# Only some compounds are listed: those with a hit (about 2.9% of all), similar ones and a draw of the others.
# Pol eta inh-1 – inhibitors of human DNA polymerase eta; Q9Y253; 390,000 tested, 1.2% active; recombinant Pol eta, fluorescent DNA replication assay; Potency, µM (titrated, usually from 114 µM), for the others: top-dose activity change, negative = inhibition, actives largely listed as inhibitors; further: potency means the concentration at half of the fitted maximal effect; on the % scale 0 is the no-effect control and ±100 the full control effect
#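 Pol eta (10 nM) was preincubated with compounds for 15 min at room temperature, after which fluorescent replication substrate (50 nM final) was added to start the reaction. Fluorescence was read kinetically at 0 and 10 min.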
# ALOX12 inh – blocks human arachidonate 12S-lipoxygenase; P18054; purified 12hLO, xylenol orange hydroperoxide absorbance; Potency, µM (series often up to 108 µM), inactives show at the top dose activity change, negative = inhibition, actives largely listed as inhibitors; 580,000 tested, 1.1% active; further: potency means the concentration at half of the fitted maximal effect; on the % scale 0 is the no-effect control and ±100 the full control effect
#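 Hydroperoxide product was detected by ferrous iron/xylenol orange as the 573 to 405 nm absorbance ratio. Arachidonic acid at 40 uM (final) was turned over for 30 min at room temperature by 150 nM human 12hLO, pH 7.0 Hepes buffer, after 15 min compound preincubation.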
# Pol iota inh – DNA polymerase iota (human) inhibition; Q9UNA4; Pol iota fluorescent replication assay, 10 min; Potency, µM (top dose mostly 115 µM), for inactives: at the top dose activity, negative = inhibition, most hits filed as inhibitors; 390,000 tested, 1% active; further: potency means the concentration at half of the fitted maximal effect
# Target sequence (Q9UNA4 whole entry, looked up): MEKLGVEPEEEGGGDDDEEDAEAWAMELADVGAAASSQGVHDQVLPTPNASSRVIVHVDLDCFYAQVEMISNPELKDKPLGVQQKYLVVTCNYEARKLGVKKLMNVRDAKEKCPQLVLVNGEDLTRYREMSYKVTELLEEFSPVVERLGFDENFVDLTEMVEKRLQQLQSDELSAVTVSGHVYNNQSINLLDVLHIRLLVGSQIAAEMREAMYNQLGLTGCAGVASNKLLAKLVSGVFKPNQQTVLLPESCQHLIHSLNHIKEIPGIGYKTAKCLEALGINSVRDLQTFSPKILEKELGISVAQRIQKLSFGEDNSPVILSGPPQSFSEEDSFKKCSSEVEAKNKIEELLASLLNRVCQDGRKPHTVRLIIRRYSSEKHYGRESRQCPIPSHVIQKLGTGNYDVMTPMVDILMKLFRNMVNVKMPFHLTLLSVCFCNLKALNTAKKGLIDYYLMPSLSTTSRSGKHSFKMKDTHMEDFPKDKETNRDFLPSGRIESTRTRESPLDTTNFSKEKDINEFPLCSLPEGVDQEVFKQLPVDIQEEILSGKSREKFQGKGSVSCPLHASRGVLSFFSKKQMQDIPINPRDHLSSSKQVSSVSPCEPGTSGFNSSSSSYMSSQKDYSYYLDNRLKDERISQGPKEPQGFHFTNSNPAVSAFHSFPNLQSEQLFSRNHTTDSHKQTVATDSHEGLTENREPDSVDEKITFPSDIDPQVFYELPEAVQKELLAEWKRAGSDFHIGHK
#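 Pol iota at 10 nM preincubated 15 min with compounds at room temperature; reaction started with fluorescent substrate, 50 nM final. Fluorescence read kinetically at 0 and 10 min; buffer-only wells as negative control.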
# PI5P4Ka inh – inhibitors of human PI5P4K alpha. P48426. PI5P4Kalpha enzyme, ADP-Glo luminescence, 60 min; active compounds read low. max response, %. 330,000 tested, 1.2% active. AID 652105; active means max response of -50% or lower; inconclusive means between -30% and -50%; inactive means -30% or higher; further: value at the top dose of about 77 µM; on the % scale 0 is the no-effect control and ±100 the full control effect
#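 ADP-Glo luminescence end-point read after a 60 min room-temperature kinase reaction of PI5P4Kalpha plus substrate, initiated with ATP at 5 microM final. Buffer: 0.038 M HEPES pH 7.4, EGTA, 0.1% CHAPS, 5% DMSO.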
# Pol beta inh – inhibitors of human DNA polymerase beta. P06746. Pol beta primer extension/strand displacement, fluorescence kinetic. 340,000 tested, 1.3% active. Potency, µM (highest dose often 114 µM), without a hit: at the top dose activity change, negative = inhibition, hits mostly inhibitors; further: potency means the concentration at half of the fitted maximal effect; on the % scale 0 is the no-effect control and ±100 the full control effect
#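 Preincubation: enzyme (10 nM) with compound, 15 min, RT. Reaction: substrate added to 50 nM final. Reads: 0 and 10 min. Analysis: normalized, Hill fit.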
# Pol kappa inh-1 – inhibitors of human DNA polymerase kappa | Q9UBT6 | 400,000 tested, 0.53% active | purified Pol kappa, fluorescent DNA synthesis assay, 10 min | Potency, µM (series often up to 107 µM), for inactives: at the highest dose activity, negative = inhibition, hits mostly inhibitors | AID 588579; further: potency means the concentration at half of the fitted maximal effect; on the % scale 0 is the no-effect control and ±100 the full control effect
#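 Here, compound and 10 nM enzyme are combined for 15 min at room temperature; adding 50 nM substrate (final) starts DNA synthesis, tracked by fluorescence at 0 and 10 min against buffer-only wells.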
# PGK validate – validation of Trypanosoma brucei phosphoglycerate kinase inhibitors; Potency, µM (highest dose often 57.5 µM), inactives show at the top dose activity change, negative = inhibition, hits mostly inhibitors; TbPGK coupled GAPDH assay, Kinase-Glo luminescence; shares compounds with Pol kappa inh-1; 500 tested, 79% active; further: potency means the concentration at half of the fitted maximal effect; on the % scale 0 is the no-effect control and ±100 the full control effect; nearly all actives have a fitted effect of over 65% in size
# Pol iota confirm – Human Pol iota inhibitor confirmatory assay. shares compounds with Pol kappa inh-1. Pol iota primer extension, TAMRA/BHQ fluorescence. Potency, µM, actives largely listed as inhibitors. 1,500 tested, 77% active; further: potency means the concentration at half of the fitted maximal effect
# Pol kappa inh-2 – confirmation of human DNA polymerase kappa inhibitors. Potency, µM, usual class: inhibitors. shares compounds with Pol eta inh-1. purified Pol-kappa, fluorescent strand-displacement substrate. 920 tested, 76% active; further: potency means the concentration at half of the fitted maximal effect
# Pol eta inh-2 – confirmation of human DNA polymerase eta inhibitors | AID 720502 | shares compounds with Pol eta inh-1 | Pol eta primer extension, TAMRA/BHQ fluorescence, 10 min | Potency, µM, actives largely listed as inhibitors | 2,600 tested, 64% active; further: potency means the concentration at half of the fitted maximal effect
# * marks the source's active call; other numbers are inactive results; i = inactive; ? = inconclusive; nt = not tested or not shown; [ ] = another dose, or the depositor's remark. Unless noted, the call rests on the fitted dose curve; in most records, active means well fitted curve in the direction sought with a large enough effect; inconclusive means small, poorly fitted or top-dose-only effect, or another doubt; inactive means no such curve, though single readings can be large; an effect the other way counts as inactive or inconclusive.
SMILES,Pol eta inh-1,ALOX12 inh,Pol iota inh,PI5P4Ka inh,Pol beta inh,Pol kappa inh-1,Pol iota confirm,Pol kappa inh-2,Pol eta inh-2,others
Cc1nc2cc(-c3ccccc3)sc2c(=O)n1N,4%,0%,38%,-72*,11%,-5%,nt,nt,nt,PGK validate=8.2µM*
O=C(O)c1cc(-c2ccc(/C=C3/SC(=S)N(Cc4ccccc4)C3=O)o2)ccc1Cl,10µM*,13µM*,13µM*,?,16µM*,79µM*,75*,nt,27*,
Cc1ccc2nc(/C(C#N)=C/c3cccc(Br)c3)[nH]c2c1,56µM*,?,?,nt,22µM*,-19%,42*,17*,60*,
Cc1cnc(NC(=O)Cc2ccc(Br)cc2)s1,-3%,-12%,40%,5,33%,0%,nt,nt,nt,
COc1cccc(C2C(=O)c3ccccc3C2=O)c1,-13%,?,?,1,-16%,-2%,nt,nt,nt,
CC(C)=CCc1cc(-c2oc3cc(O)cc(O)c3c(=O)c2O)ccc1O,?,35µM*,?,-55*,nt,-14%,nt,nt,nt,PGK validate=-28%
Cc1ccc(C)n1-c1sc2c(c1C(=O)O)CCCC2,7.9µM*,?,?,-17,14µM*,50µM*,60*,nt,27*,
CN(C)/C=C1\SC(=S)N(c2ccc(Br)cc2)C1=O,?,?,40µM*,0,?,?,19*,nt,76*,
Cc1ccc(NC(=O)COc2ccc(Cl)cc2)c(C(=O)O)c1,nt,-9%,nt,nt,nt,nt,nt,nt,nt,
CC(=O)Nc1ccc(C=NNc2ccc(S(=O)(=O)Nc3ccccc3C(=O)O)cc2[N+](=O)[O-])cc1,22µM*,?,?,-92*,nt,-30%,?,21*,76*,
C=CC[C@@H]1Cc2c(N)cccc2[C@@H](CC=C)N1,nt,-14%,nt,nt,nt,nt,nt,nt,nt,
O=C(CCc1n[nH]c(=O)[nH]c1=O)N/N=C/c1ccco1,?,-2%,25µM*,?,10µM*,?,?,nt,76*,PGK validate=21µM*
C=CCN1C(=O)/C(=C2/Sc3ccccc3N2CCCS(=O)(=O)O)SC1=S,3.2µM*,?,?,?,45µM*,?,?,nt,38*,
Cn1c2ccccc2c2cc(/C=N/NC(=O)c3cc(O)ccc3O)ccc21,10µM*,35µM*,10µM*,-90*,10µM*,50µM*,?,nt,54*,
Cc1nn(C(C)C(=O)NCc2ccccc2F)c(=O)c2nn(-c3ccccc3)c(C)c12 (centres undefined),-19%,-17%,42%,10,-24%,-11%,nt,nt,nt,
O=C(O)C1=C(C(=O)O)C2C=CC1C2,20µM*,?,?,-9,nt,?,nt,24*,?,PGK validate=10µM*
O=C(O)c1ccc(Nc2nc(-c3cc4ccccc4oc3=O)cs2)cc1O,25µM*,40µM*,22µM*,-79*,100µM*,56µM*,?,75*,67*,
CC(C)OCCN1CCN(c2oc(-c3ccco3)nc2C#N)CC1,nt,55%,nt,nt,nt,nt,nt,nt,nt,
COc1c(-c2ccc(O)c(O)c2)oc2cc(O)cc(O)c2c1=O,8.9µM*,7.1µM*,?,?,4.5µM*,14µM*,42*,nt,24*,
CCN(CC)c1ccc2nc3ccc(N)cc3[n+](-c3ccccc3)c2c1,?,nt,79µM*,?,nt,22µM*,19*,47*,76*,PGK validate=13µM*
COC(=O)COc1ccc2ccc(=O)oc2c1,nt,7%,nt,nt,nt,nt,nt,nt,nt,
COc1ccccc1C(CCN(Cc1cccs1)C(C)=O)c1ccco1 (centres undefined),25µM*,?,22µM*,-22,28µM*,-36%,?,nt,76*,
BrC(=C\c1ccccc1)/C=N/Nc1ccc2nncn2n1,50µM*,-12%,?,-10,?,-23%,34*,nt,nt,
Cc1cc2nc3c(=O)[nH]c(=O)[nH]c3nc2c([N+](=O)[O-])c1N,3.5µM*,-6%,?,-76*,35µM*,28µM*,24*,17*,21*,
Cc1ccc2c(c1)c1c(c(=O)n(-c3ccccc3C)c(=O)n1CC(=O)c1ccc(Cl)cc1)n2C,-20%,0%,31%,nt,?,-2%,nt,nt,nt,
SMILES,Pol eta inh-1,ALOX12 inh,Pol iota inh,PI5P4Ka inh,Pol beta inh,Pol kappa inh-1,Pol iota confirm,Pol kappa inh-2,Pol eta inh-2,others
Cc1ccc(CN2C(=O)N/C(=C\c3ccc(-c4ccc(C(=O)O)cc4C)o3)C2=O)cc1,18µM*,1%,-95%,-23,20µM*,79µM*,21*,nt,27*,
COc1cccc([S+](=O)([O-])NC[C@@H]2CC[C@H]3C[C@@H]2C3(C)C)c1,nt,-10%[176 µM],nt,nt,nt,nt,nt,nt,nt,
COCCn1c(SC)nc2c1c(=O)[nH]c(=O)n2C,nt,26%,nt,nt,nt,nt,nt,nt,nt,
CC(=O)c1c(C)oc(C)c1CSCc1ccc(C(=O)O)o1,6.3µM*,-17%,7.9µM*,nt,13µM*,32µM*,47*,nt,?,
O=C(O)C[C@@H]1CCN(C(=O)c2ccco2)C[C@@H]1CC1=NCCc2ccccc21,nt,6%[176 µM],nt,nt,nt,nt,nt,nt,nt,
Cc1cc(C=O)c(C)n1-c1cc(C(=O)O)cc(C(=O)O)c1,4µM*,-20%,25µM*,-13,7.9µM*,50µM*,17*,nt,5.4*,PGK validate=?
COc1ccc(/C=C2/SC(=S)N(c3ccc(S(=O)(=O)Nc4nccs4)cc3)C2=O)cc1,25µM*,437%,22µM*,-67*,-22%,50µM*,?,nt,67*,
CCCCC(=O)Oc1ccc2cc(-c3csc(C)n3)c(=O)oc2c1,nt,3%,nt,nt,nt,nt,nt,nt,nt,
Fc1ccc(OCc2nnc(-c3ccccc3)o2)cc1F,nt,27%,nt,nt,nt,nt,nt,nt,nt,
COc1ccc(-c2cc3c(=O)n(CCNC(=O)c4cc(F)cc(F)c4)ccn3n2)cc1,nt,12%,nt,nt,nt,nt,nt,nt,nt,
CNc1oc(-c2cc(S(=O)(=O)N3CCCC3)c(C)o2)nc1C#N,nt,15%,nt,nt,nt,nt,nt,nt,nt,
